Test systems include NCI-H23 lung; NCI-H322M lung; HOP-62 NSCLC; NCI-H460 lung; HOP-92 NSCLC; NCI-H522 lung; A549/ATCC NSCLC; 786-0 renal; COLO 205 colon; DU-145 prostate; K-562 leukemia; MALME-3M melanoma; MDA-MB-231 breast; RXF 393 renal; SF-268 CNS; SF-295 CNS; SF-539 CNS; UACC-257 melanoma; M14 melanoma; HCT-15 colon.
What all share (assay): NCI-60 one-dose screen, 48 h (100 = growth as untreated, 0 = no growth, -100 = all killed)
Holding throughout (conditions): 10 µM unless noted

Each structure is given as a SMILES string. This is part of a sample that, as a whole, favours compounds with a hit. Of some 83,000 tested, about 20% had one in any assay.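 Single-dose data. Exposure time 48 hours. Values below 10 considered active.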 Values without a mark were called inactive. Calls of active or inactive are those of the source.

With `COc1cc(/C=C2\CN(C)C/C(=C\c3cc(CN4CCCC4)c(O)c(OC)c3)C2=O)cc(CN2CCCC2)c1O`, the growth in the experiment with NCI-H23 lung is 52.2%; in the experiment with NCI-H322M lung, 84.7%; in the experiment with HOP-62 NSCLC, 82%; in the experiment with NCI-H460 lung, 34.1%; in the experiment with HOP-92 NSCLC it was 66.8%; in the experiment with NCI-H522 lung it was 34.7%. Besides, the growth with A549/ATCC NSCLC is 85.6%; with 786-0 renal it was 72.2%; with COLO 205 colon it was 49%; in the experiment on DU-145 prostate, 60.8%; in the experiment on K-562 leukemia it was 19.4%; in the experiment with MALME-3M melanoma, 86%. For the same compound, the growth in the experiment with MDA-MB-231 breast is 58.9%; with RXF 393 renal, 68.9%; in the experiment on SF-268 CNS, 61.3%; in the experiment on SF-295 CNS, 100%; with SF-539 CNS it was 68.2%; in the experiment with UACC-257 melanoma, 93.7%. Also, the figures for the growth with M14 melanoma and with HCT-15 colon were 99.1% and 88%, respectively.
With `O=c1oc2ccc(F)cc2c(=O)n1-c1ccc(F)cc1F`, the growth in the experiment on NCI-H23 lung is 11.4%; with NCI-H322M lung it was 36.7%; with HOP-62 NSCLC, 30.5%; in the experiment with NCI-H460 lung it was 14.7%; in the experiment on HOP-92 NSCLC it was -29% (active); in the experiment with NCI-H522 lung, -8.1% (active). The growth was 15.2% in the experiment on A549/ATCC NSCLC; 73.1% in the experiment with 786-0 renal; 93.9% in the experiment with COLO 205 colon; 28.3% with DU-145 prostate; 15.7% in the experiment with K-562 leukemia; -6.02% (active) with MALME-3M melanoma. Besides, the growth was 51.1% in the experiment with MDA-MB-231 breast; 33.5% in the experiment with RXF 393 renal; 15% with SF-268 CNS; 37.9% with SF-295 CNS; 18.5% in the experiment with SF-539 CNS; 17.5% in the experiment with UACC-257 melanoma. Moreover, the values for the growth in the experiment with M14 melanoma and in the experiment on HCT-15 colon were 29% and 23.3%, respectively.
Take `COc1ccc(C2C3=C(COC3=O)N(CCO)c3cc4c(cc32)CCC4)cc1` (stereo not given): the growth in the experiment with NCI-H23 lung is 87.2%; in the experiment with NCI-H322M lung, 96.2%; with HOP-62 NSCLC it was 51.5%; with NCI-H460 lung, 25.9%; in the experiment with HOP-92 NSCLC, 70.8%; in the experiment on NCI-H522 lung it was 37.8%. Moreover, the growth was 46.6% with A549/ATCC NSCLC; 54.8% in the experiment with 786-0 renal; 52.1% in the experiment with COLO 205 colon; 78.5% with DU-145 prostate; 24% in the experiment with K-562 leukemia; 64.7% with MALME-3M melanoma. Further, the growth with MDA-MB-231 breast is 70.9%; in the experiment with RXF 393 renal, 30.5%; with SF-268 CNS, 74.5%; with SF-295 CNS, 16.3%; with SF-539 CNS it was 57.2%; with UACC-257 melanoma, 57.1%. For the same compound, the growth is 38% in the experiment on M14 melanoma and 37.3% with HCT-15 colon.
For the compound `COc1cccc2c1C=C1CCCCC3=Cc4c(OC)cccc4OC13O2`, the growth was 55.9% in the experiment with NCI-H23 lung; 61.2% in the experiment with NCI-H322M lung; 56.8% in the experiment on HOP-62 NSCLC; 25.4% in the experiment on NCI-H460 lung; 46.8% in the experiment on HOP-92 NSCLC; 32.7% in the experiment with NCI-H522 lung. Besides, the growth with A549/ATCC NSCLC was 45.8%; in the experiment on 786-0 renal it was 41.7%; with COLO 205 colon it was 30.6%; in the experiment on DU-145 prostate, 63.5%; in the experiment with K-562 leukemia, 17.4%; in the experiment on MALME-3M melanoma, 36.5%. Besides, the growth was 56.7% in the experiment with MDA-MB-231 breast; 32.8% in the experiment with RXF 393 renal; 50.8% with SF-268 CNS; 27.2% with SF-295 CNS; 39.4% in the experiment with SF-539 CNS; 62.1% in the experiment on UACC-257 melanoma. The growth in the experiment on M14 melanoma is 27.3%; in the experiment with HCT-15 colon, 28.3%.
For the compound `O=C(CSc1nc2ccccc2c(=O)n1-c1ccccc1)Nc1ccc(C(=O)/C=C/c2ccc(Cl)cc2)cc1`, the growth in the experiment with NCI-H23 lung was 93.4%; in the experiment with NCI-H322M lung it was 101%; in the experiment on HOP-62 NSCLC, 107%; in the experiment with NCI-H460 lung, 100%; in the experiment with HOP-92 NSCLC, 97.1%; with NCI-H522 lung it was 85.3%. Moreover, the growth was 97% with A549/ATCC NSCLC; 102% with 786-0 renal; 108% in the experiment on COLO 205 colon; 109% with DU-145 prostate; 90.8% in the experiment with K-562 leukemia; 95.5% in the experiment with MALME-3M melanoma. For the same compound, the growth in the experiment with MDA-MB-231 breast is 93.3%; with RXF 393 renal, 127%; in the experiment on SF-268 CNS it was 115%; in the experiment with SF-295 CNS, 105%; with SF-539 CNS, 113%; in the experiment on UACC-257 melanoma, 89.6%. Also, the growth with M14 melanoma is 101%; in the experiment on HCT-15 colon, 98.1%.
For `CN(C)CCNc1cc(-c2ccccc2)nc2ccccc12`, the growth with NCI-H23 lung was -32.9% (active); in the experiment with NCI-H322M lung it was 8.29% (active); with HOP-62 NSCLC it was -65.4% (active); in the experiment with NCI-H460 lung, 0.75% (active); in the experiment on HOP-92 NSCLC, -68.6% (active); in the experiment with NCI-H522 lung it was -90.6% (active). In addition, the growth in the experiment on A549/ATCC NSCLC was -53.8% (active); in the experiment on 786-0 renal, -79.2% (active); in the experiment with COLO 205 colon it was -73.7% (active); in the experiment with DU-145 prostate it was -62.1% (active); in the experiment on K-562 leukemia, 0.508% (active); in the experiment on MALME-3M melanoma it was -77.3% (active). For the same compound, the growth in the experiment with MDA-MB-231 breast is -33.7% (active); in the experiment with RXF 393 renal, -91.1% (active); in the experiment with SF-268 CNS, -53.3% (active); with SF-295 CNS it was -71.5% (active); in the experiment on SF-539 CNS, -74.4% (active); with UACC-257 melanoma, -74.5% (active). Further, the results for the growth in the experiment with M14 melanoma and in the experiment with HCT-15 colon were -20.4% (active) and 6.92% (active), respectively.
`O=C1C(Cl)=C(NCc2ccco2)C(=O)c2ccccc21`: the growth in the experiment on NCI-H23 lung is 37.3%; with NCI-H322M lung, 115%; in the experiment on HOP-62 NSCLC it was 37%; with NCI-H460 lung it was 54.5%; in the experiment with HOP-92 NSCLC, 103%; in the experiment on NCI-H522 lung it was 75.9%. Besides, the growth with A549/ATCC NSCLC is 47.4%; in the experiment with 786-0 renal it was 113%; in the experiment on COLO 205 colon, 84.8%; in the experiment on DU-145 prostate it was 15.6%; with K-562 leukemia, 70.6%; in the experiment with MALME-3M melanoma it was 54.6%. In addition, the growth with MDA-MB-231 breast was 68.1%; in the experiment on RXF 393 renal, 101%; in the experiment on SF-268 CNS, 103%; with SF-295 CNS, 75.8%; in the experiment on SF-539 CNS, 115%; in the experiment on UACC-257 melanoma, 58.7%. The growth in the experiment on M14 melanoma was 77.4%; with HCT-15 colon, 81.3%.
With `Cc1cc(Br)c(N)c(Br)c1`, the growth in the experiment on NCI-H23 lung was 97%; with NCI-H322M lung, 105%; with HOP-62 NSCLC, 87.9%; in the experiment with NCI-H460 lung, 104%; in the experiment with HOP-92 NSCLC, 106%; with NCI-H522 lung it was 86.3%. Moreover, the growth is 73.3% with A549/ATCC NSCLC; 93.3% in the experiment with 786-0 renal; 106% in the experiment on COLO 205 colon; 108% in the experiment on DU-145 prostate; 90% in the experiment on K-562 leukemia; 104% in the experiment with MALME-3M melanoma. Moreover, the growth with MDA-MB-231 breast is 103%; in the experiment on RXF 393 renal, 106%; with SF-268 CNS it was 106%; with SF-295 CNS it was 95.9%; in the experiment with SF-539 CNS, 95.5%; in the experiment with UACC-257 melanoma, 77.5%. Further, the growth in the experiment on M14 melanoma is 89.3%; with HCT-15 colon, 96.1%.

Values taken from PubChem BioAssay (NCI).
